Screening data deposited in PubChem BioAssay by National Center for Advancing Translational Sciences (NCATS).
SARS PLP yeast: blocks SARS-CoV papain-like protease in a yeast assay; S. cerevisiae expressing SARS-CoV PLpro, growth rescue; Potency, µM (highest dose often 32.9 µM), most hits filed as activators; 330,000 compounds, 0.19% hits; AID 485353; also: nearly all actives have a fitted effect of over 55% in size
NS1 inh: influenza NS1 inhibition | Potency, µM (highest dose often 46.1 µM) | AID 2326 | 270,000 compounds, 0.4% hits; also: actives are rising curves; nearly all actives have a fitted effect of over 50% in size
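OD600 was taken as the measure of yeast growth restored by compound in an NS1-expressing S. cerevisiae strain. Cells had been washed out of glucose medium and diluted 1:100 into galactose -URA medium, pH 6.0.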
Shiga toxin inh: Shiga toxin inhibition; inhibition, % at 38.7 µM; Vero cells, Shiga toxin protein synthesis inhibition reporter; 290,000 compounds, 9.2% hits; AID 2315; in the data active = inhibition mostly above about 28%, no sharp cut-off; inactive = mostly below about 43%
Cycloheximide cs: counter-screen hit for Shiga toxin inhibitors, cycloheximide; cell reporter, cycloheximide protein synthesis inhibition counterscreen; max response, %; 300,000 compounds, 12% hits; in the data active = max response mostly above about 13%, no sharp cut-off; inactive = mostly below about 14%; also: read at 38.3 µM for the half of the compounds with a filed dose
Pf growth 48h: P. falciparum growth inhibition at 48 hours (one generation). P. falciparum luciferase growth in erythrocytes, 48 h. Potency, µM (highest dose often 28.7 µM), hits mostly inhibitors. 310,000 compounds, 5.9% hits. AID 504832; active = well fitted inhibition curve with a large enough effect; inconclusive = small, poorly fitted or top-dose-only effect, or another doubt; inactive = no such curve, though single readings can be large or run the other way
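Growth was read as firefly luciferase luminescence after a 48 h, 37 C, 5% CO2 exposure of compounds to reporter-bearing P. falciparum cultures (0.1% parasitemia, 2% hematocrit final) in Albumax-supplemented RPMI 1640.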
Pf growth 96h: P. falciparum growth inhibition at 96 hour, primary screen for plastid delayed-death inhibitors; P. falciparum luciferase reporter growth, 96 h; Potency, µM (doses to about 28.7 µM), hits mostly inhibitors; 320,000 compounds, 6.9% hits; AID 504834; active = well fitted inhibition curve with a large enough effect; inconclusive = small, poorly fitted or top-dose-only effect, or another doubt; inactive = no such curve, though single readings can be large or run the other way
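Two parasite generations (96 h, 37 C, 5% CO2) of compound exposure in infected erythrocytes (0.05% parasitemia, 2% hematocrit). Luciferase-reporter P. falciparum; decreased luminescence indicates inhibited growth, aimed at apicoplast-acting delayed death.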
Numbers stand for hits. Shown are actives, neighbours in structure and some others; about 21% of the full set was active somewhere. Unless noted, calls follow the shape of the full dose curve.

For Cc1csc(Nc2ccccc2C(F)(F)F)n1 the results were SARS PLP yeast inactive, NS1 inh inactive, Shiga toxin inh inactive, Cycloheximide cs 21, Pf growth 48h inactive and Pf growth 96h inactive.
`O=C(CSc1nccn1-c1ccccc1)c1ccc(Cl)cc1` gave SARS PLP yeast inactive, NS1 inh inactive, Shiga toxin inh 82.7, Cycloheximide cs 29.5, Pf growth 48h inactive and Pf growth 96h inactive.
`CCOc1cccc2cc(-c3cn4cc(C)ccc4n3)c(=O)oc12` gave SARS PLP yeast inactive, NS1 inh inactive, Shiga toxin inh 36, Cycloheximide cs inactive, Pf growth 48h inactive and Pf growth 96h inconclusive.
`CCCCN(C(=O)CNC(=O)c1cccs1)C(C(=O)NC1CCCC1)c1ccncc1` (stereo not given) gave SARS PLP yeast inactive, NS1 inh inactive, Shiga toxin inh inactive, Cycloheximide cs 28, Pf growth 48h inactive and Pf growth 96h inactive.
For CCCC(C(=O)OCC)P(=O)(c1ccccc1)c1ccccc1 (stereo not given) the results were SARS PLP yeast inactive, NS1 inh inconclusive, Shiga toxin inh inactive, Cycloheximide cs inactive and Pf growth 96h inconclusive.
CCOC(=O)C1=C(c2ccccc2)Nc2nc(C)nn2C1c1cccc(OC)c1OC (stereo not given) was read as SARS PLP yeast inactive, NS1 inh inactive, Shiga toxin inh inactive, Cycloheximide cs inactive, Pf growth 48h 12µM and Pf growth 96h 9.3µM.
O=C(CN(C(=O)CNC(=O)c1cccs1)c1ccccc1)NC1CCCCC1 was read as SARS PLP yeast inactive, NS1 inh inactive, Shiga toxin inh inactive, Cycloheximide cs inactive, Pf growth 48h inactive and Pf growth 96h inactive.
`Cc1ccc(NC(=O)c2ccccc2-c2cc(C)no2)cc1` gave SARS PLP yeast inactive, NS1 inh inactive, Shiga toxin inh inactive, Cycloheximide cs inactive, Pf growth 48h inconclusive and Pf growth 96h inactive.
Screening Cc1cc(=O)nc2c3ccccc3n(C(C)C(=O)Nc3cc(F)ccc3F)n12 (stereo not given) returned SARS PLP yeast inactive, NS1 inh inactive, Shiga toxin inh inactive, Cycloheximide cs inactive, Pf growth 48h inconclusive and Pf growth 96h 10µM.
`O=C(CNC(=O)c1cn2ccccc2n1)Nc1ccc(F)c(F)c1` gave SARS PLP yeast inactive, Pf growth 48h inactive and Pf growth 96h inactive.
Screening CCOc1ccc(C(=O)NCCCN2CCOCC2)cc1OCC returned SARS PLP yeast inactive, NS1 inh inactive, Shiga toxin inh inactive, Cycloheximide cs inactive, Pf growth 48h inactive and Pf growth 96h inactive.
`COc1ccccc1N(CC(=O)N1CCOCC1)S(C)(=O)=O` gave SARS PLP yeast inactive, NS1 inh inconclusive, Shiga toxin inh inactive, Cycloheximide cs inactive, Pf growth 48h inactive and Pf growth 96h inconclusive.
`CCCCNC(=O)C1C2C=CC3(CN(Cc4ccc(C)cc4)C(=O)C13)O2` (stereo not given) gave SARS PLP yeast inactive, NS1 inh inactive, Shiga toxin inh inactive, Cycloheximide cs inactive, Pf growth 48h inactive and Pf growth 96h 10.4µM.
`CCCN1C(=O)c2cccc3c(N4CCCCC4)ccc(c23)C1=O` gave SARS PLP yeast inactive, NS1 inh inactive, Shiga toxin inh inactive, Cycloheximide cs inactive, Pf growth 48h inactive and Pf growth 96h 13.1µM.
Screening COc1ccc(C(C)=O)cc1CSc1nnc(Nc2ccc(C)cc2C)s1 returned SARS PLP yeast inactive, NS1 inh inactive, Shiga toxin inh inactive, Cycloheximide cs inactive, Pf growth 48h inconclusive and Pf growth 96h inconclusive.
`O=C(NC1CCCCCC1)c1cc2ccccc2oc1=O` gave NS1 inh inconclusive, Shiga toxin inh 43, Cycloheximide cs 43, Pf growth 48h inactive and Pf growth 96h inactive.
For CC(CN1CCN(c2ccccc2)CC1)c1ccccc1 (stereo not given) the results were SARS PLP yeast inactive, NS1 inh inactive, Shiga toxin inh inactive, Cycloheximide cs inactive, Pf growth 48h inactive and Pf growth 96h inactive.
`C=C(C)CSc1nc2nc(C)c(Br)cc2[nH]1` gave SARS PLP yeast inactive, NS1 inh inactive, Shiga toxin inh 81, Cycloheximide cs 30 and Pf growth 48h inactive.
COC(=O)c1cc(-c2ccc(OC)cc2)n[nH]1 was read as SARS PLP yeast inactive, NS1 inh inactive, Shiga toxin inh 103.4, Cycloheximide cs 27.5, Pf growth 48h inactive and Pf growth 96h inactive.
`Fc1c(F)c(C(F)(F)F)c(F)c(F)c1N/N=C\c1cccs1` gave SARS PLP yeast inactive, NS1 inh inactive, Shiga toxin inh inactive, Cycloheximide cs inactive and Pf growth 48h inconclusive.
Screening O=C(NCc1cccnc1)C1COc2ccccc2O1 (stereo not given) returned SARS PLP yeast inactive, NS1 inh inactive, Shiga toxin inh inactive, Cycloheximide cs inactive, Pf growth 48h inactive and Pf growth 96h inconclusive.
O=C(CN1CCN(CC(=O)Nc2ccccc2Cc2ccccc2)CC1)Nc1ccccc1Cl was read as SARS PLP yeast inactive, NS1 inh inactive, Shiga toxin inh inactive, Cycloheximide cs inactive, Pf growth 48h inconclusive and Pf growth 96h 13µM.
COc1ccc2cc(C3CC(c4cccs4)=NN3S(C)(=O)=O)c(Cl)nc2c1 (stereo not given) was read as SARS PLP yeast inactive, NS1 inh inconclusive, Shiga toxin inh inactive, Cycloheximide cs 24, Pf growth 48h inactive and Pf growth 96h inconclusive.
`CCCCCCCCCCSc1n[nH]c(N)n1` gave SARS PLP yeast inactive, NS1 inh inactive, Shiga toxin inh inactive, Cycloheximide cs inactive, Pf growth 48h inactive and Pf growth 96h inactive.
For Cc1ccc(C2=N/C(=C\N(C)C)C(=O)O2)cc1 the results were SARS PLP yeast inactive, NS1 inh inactive, Shiga toxin inh 74.9, Cycloheximide cs 39.8 and Pf growth 96h inactive.
Screening Cc1ccc(COc2coc(CN3CCN(C(=O)c4ccco4)CC3)cc2=O)cc1 returned SARS PLP yeast inactive, Pf growth 48h 11.7µM and Pf growth 96h inconclusive.
COC(=O)c1ccc(CSc2nnc(SCc3ccc(C(=O)OC)o3)s2)o1 was read as SARS PLP yeast inactive, NS1 inh inactive, Shiga toxin inh inactive, Cycloheximide cs inactive, Pf growth 48h inactive and Pf growth 96h inactive.
CC1CCN(C(=O)CN2C(=O)NC3(CCC(C)CC3)C2=O)CC1 (stereo not given) was read as SARS PLP yeast inactive, Pf growth 48h inactive and Pf growth 96h inactive.
Screening CCc1nc(CNC(=O)C2CCC(=O)N(Cc3cccc(OC)c3)C2)no1 (stereo not given) returned SARS PLP yeast inactive, NS1 inh inactive, Shiga toxin inh inactive, Cycloheximide cs inactive, Pf growth 48h inactive and Pf growth 96h inactive.
Screening O=C(NCCc1ccc(Cl)cc1)C1COc2ccccc2O1 (stereo not given) returned SARS PLP yeast inactive, NS1 inh inactive, Shiga toxin inh inactive, Cycloheximide cs 13, Pf growth 48h inactive and Pf growth 96h inactive.
